PubChem BioAssay
Active and inactive are the calls of the source. Unless noted, no rule for the calls is given here.

Assays:
[1] = test system: XIP peptide (Xip251-270) binding; test: small-molecule binders of XIP peptide, primary screen, biochemical, small-molecule microarray, fluorescence 635/667 nm, 0.1 µg/mL protein (AID 1182); conditions: fluorescent protein binding, 635 nm, higher = more signal, called active from +8 up or from −8 down
XIP peptide (Xip251-270) = test: small-molecule binders of XIP peptide, primary screen, biochemical, small-molecule microarray, fluorescence 635/667 nm, 0.5 µg/mL protein (AID 1183); conditions: small-molecule microarray binding, fluorescence 635 nm; higher = more signal
[2] = Plasmodium falciparum growth inhibition, primary screen, strain 3D7, DAPI fluorescence, 100 nL (AID 1184);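 also: parasites grown inside human red blood cells in medium with human serum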; conditions: P. falciparum 3D7 growth, 3 d, higher = more signal
[3] = biological target: Homeobox protein Hox-A13 (Mus musculus) (UniProt Q62424); test: inhibitors of HoxA13-DNA binding, primary screen, biochemical, fluorescence polarization, labeled oligonucleotide (AID 1185); conditions: 15 min, higher = more signal, called active from +8 up or from −8 down
Homeobox protein Hox-A13 (Mus musculus), sequence (Q62424 whole entry, looked up): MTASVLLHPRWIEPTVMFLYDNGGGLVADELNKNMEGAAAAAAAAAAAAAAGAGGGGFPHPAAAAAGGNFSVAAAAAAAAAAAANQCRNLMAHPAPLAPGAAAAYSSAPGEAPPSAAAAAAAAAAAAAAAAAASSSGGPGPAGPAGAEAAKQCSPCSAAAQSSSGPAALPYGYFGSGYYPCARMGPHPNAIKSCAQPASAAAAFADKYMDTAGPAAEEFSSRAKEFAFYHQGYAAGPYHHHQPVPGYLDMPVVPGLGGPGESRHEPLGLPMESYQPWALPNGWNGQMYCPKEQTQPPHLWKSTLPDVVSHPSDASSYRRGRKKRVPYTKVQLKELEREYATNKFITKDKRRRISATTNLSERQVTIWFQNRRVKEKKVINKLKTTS

[4] = inhibitors of hydroxyurea-induced Chk1 phosphorylation, primary screen, imaging, HeLa, phospho-Chk1 antibody, percent positive cells (AID 1186); conditions: hydroxyurea-induced phospho-Chk1 immunofluorescence imaging, higher = more signal
[5] = inhibitors of hydroxyurea-induced Chk1 phosphorylation, primary screen, imaging, HeLa, phospho-Chk1 nuclear intensity (AID 1187); conditions: hydroxyurea-induced phospho-Chk1 immunofluorescence imaging, higher = more signal

With `COC(=O)[C@@]1(Cc2ccccc2N=[N+]=[N-])N=C(c2ccc(OCCCO)cc2)O[C@H]1c1ccccc1` the composite z-score [1] was 0.37 (inactive), the composite z-score (XIP peptide (Xip251-270)) was 0.601 and the z-score [2] was -1.85. The z-score [3] was -3.98 (inactive), the z-score [4] was 0.069 (inactive) and the z-score [5] was -0.447 (inactive).

For `C=C(/C(=C/C[C@@H](OC(C)=O)c1ccccc1OCCO)c1cnc2ccccc2c1)C(C)C`, the composite z-score [1] was 0.143 (inactive), the composite z-score (XIP peptide (Xip251-270)) was 0.339 and the z-score [2] was -2.62. The z-score [3] was -5.18 (inactive), the z-score [4] was 0.642 (inactive) and the z-score [5] was 0.0715 (inactive).

With `O=C1OCCC=C[C@H]2OC34C=CCN(Cn5nnc6ccccc65)C(=O)[C@H]3N(CCCCCO)C(=O)[C@@H]4C12` (some centres not stated) the composite z-score [1] was 0.282 (inactive), the composite z-score (XIP peptide (Xip251-270)) was -0.75 and the z-score [2] was 0.561. For the same compound, the z-score [3] was -4.63 (inactive), the z-score [4] was 1.09 (inactive) and the z-score [5] was 1.08 (inactive).

For `CC(C)[Si](C#C[Si](C(C)C)(C(C)C)C(C)C)(O[C@H](C)c1cn(Cc2cccc(Cl)c2)nn1)C(C)C`, the composite z-score [1] was -0.109 (inactive), the composite z-score (XIP peptide (Xip251-270)) was -0.0612 and the z-score [2] was 0.293. For the same compound, the z-score [3] was 0.702 (inactive), the z-score [4] was 0.0695 (inactive) and the z-score [5] was 0.153 (inactive).

With `C#CCNS(=O)(=O)N(C)C` the composite z-score [1] was 0.153 (inactive), the composite z-score (XIP peptide (Xip251-270)) was 0.0198 and the z-score [2] was -0.265. For the same compound, the z-score [3] was -0.146 (inactive), the z-score [4] was -0.271 (inactive) and the z-score [5] was 0.0602 (inactive).

For `CCCC[C@H]1OB(O)C[C@H]2C1=C(COc1ccccc1)Cn1c(=O)n(-c3ccccc3)c(=O)n12`, the composite z-score [1] was 1.9 (inactive), the composite z-score (XIP peptide (Xip251-270)) was 0.286 and the z-score [2] was -0.902. For the same compound, the z-score [3] was -7.43 (inactive), the z-score [4] was -0.309 (inactive) and the z-score [5] was -0.247 (inactive).

In the case of `O=C1N(CCS(=O)(=O)c2ccccc2)Cc2ccccc2C[C@@]12COC(c1ccc(OCCCO)cc1)=N2`, the composite z-score [1] was 0.913 (inactive), the composite z-score (XIP peptide (Xip251-270)) was 0.82 and the z-score [2] was -2.05. The z-score [3] was -4.6 (inactive), the z-score [4] was -1.03 (inactive) and the z-score [5] was -1.29 (inactive).

In the case of `C[N+](C)(C)CCCCNC(=O)[C@H]1C[C@H]2C(=O)NCC(=O)N2[C@H]1c1ccc(O)cc1`, the composite z-score [1] was 0.696 (inactive), the composite z-score (XIP peptide (Xip251-270)) was 0.922 and the z-score [2] was 0.258. For the same compound, the z-score [3] was -0.735 (inactive), the z-score [4] was -1.02 (inactive) and the z-score [5] was -0.701 (inactive).

In the case of `C=CCOC(=O)[C@@H]1[C@H]2C(=O)O[C@H](c3ccccc3)[C@H](c3ccccc3)N2[C@H](c2ccc(OCCOC(=O)[C@@H]3C[C@@H]4C(=O)N5CCC[C@H]5C(=O)N4[C@@H]3c3cccc(OCCO)c3)cc2)[C@@]12C(=O)Nc1ccc(I)cc12`, the composite z-score [1] was 0.284 (inactive), the composite z-score (XIP peptide (Xip251-270)) was 0.632 and the z-score [2] was -1.72. The z-score [3] was 1.17 (inactive), the z-score [4] was 0.021 (inactive) and the z-score [5] was 0.318 (inactive).

With `COC(=O)[C@@]1(Cc2ccccc2)[C@H]2c3cc(C(=O)N(C)C)n(Cc4ccc(O)c(OC)c4)c3C[C@H]2CN1C(=O)c1ccccc1` the composite z-score [1] was 0.332 (inactive), the composite z-score (XIP peptide (Xip251-270)) was 0.664 and the z-score [2] was -1.55. The z-score [3] was -5.2 (inactive), the z-score [4] was 0.197 (inactive) and the z-score [5] was -0.0257 (inactive).

In the case of `CCCC=C(CCC)[C@@H](NC(=O)Cc1ccccc1)c1ccc(C(=O)OC)cc1`, the composite z-score [1] was 0.349 (inactive), the composite z-score (XIP peptide (Xip251-270)) was 0.34 and the z-score [2] was -0.958. The z-score [3] was -1.93 (inactive), the z-score [4] was 0.374 (inactive) and the z-score [5] was -0.309 (inactive).

With `Cc1ccc(N2C(=O)c3ccccc3[C@](C)(C(=O)NC(C)C)[C@@H]2c2ccc(CO)cc2)nc1` the composite z-score [1] was -0.224 (inactive), the composite z-score (XIP peptide (Xip251-270)) was 0.677 and the z-score [2] was -0.736. The z-score [3] was -0.858 (inactive), the z-score [4] was 0.0932 (inactive) and the z-score [5] was 0.205 (inactive).

With `C=C(C)[C@@H]1CC=C(C(O)C2C=CC3C(=O)N(C4CCCCC4)C(=O)C3N2Nc2ccc(OC)cc2)CC1` (some centres not stated) the composite z-score [1] was 0.376 (inactive), the composite z-score (XIP peptide (Xip251-270)) was 0.505 and the z-score [2] was -0.409. The z-score [3] was -3.47 (inactive), the z-score [4] was -0.385 (inactive) and the z-score [5] was -0.393 (inactive).

With `COc1ccc([Si](C)(C)[C@@H]2[C@@H](CC(=O)N(CCO)Cc3ccccc3)O[C@]3(C(=O)N(C)c4c(Br)cc(C)cc43)[C@H]2C)cc1` the composite z-score [1] was 0.48 (inactive), the composite z-score (XIP peptide (Xip251-270)) was 0.373 and the z-score [2] was -1.48. For the same compound, the z-score [3] was -6.47 (inactive), the z-score [4] was -0.743 (inactive) and the z-score [5] was -1.69 (inactive).

With `COc1ccc([Si](C)(C)[C@@H]2[C@@H](CC(=O)N(CCO)Cc3ccccc3)O[C@]3(C(=O)N(Cc4ccc(N5CCOC5=O)cc4)c4ccccc43)[C@H]2C)cc1` the composite z-score [1] was 2.73 (inactive), the composite z-score (XIP peptide (Xip251-270)) was 0.666 and the z-score [2] was -0.352. The z-score [3] was -1.34 (inactive), the z-score [4] was -0.269 (inactive) and the z-score [5] was 0.0764 (inactive).

In the case of `COCCCNC(=O)[C@@]1(C)c2ccccc2C(=O)N(c2ccc(C)cn2)[C@H]1c1ccc(CO)cc1`, the composite z-score [1] was -0.625 (inactive), the composite z-score (XIP peptide (Xip251-270)) was 0.892 and the z-score [2] was 0.563. For the same compound, the z-score [3] was -1.9 (inactive), the z-score [4] was 0.228 (inactive) and the z-score [5] was 0.554 (inactive).

For `COCCOC(=O)N1C(=O)[C@@]2(c3cc(C#CC4(O)CCCCCC4)ccc31)[C@H](C(=O)NC[C@H](O)c1ccccc1)[C@H]1C(=O)O[C@H](c3ccccc3)[C@H](c3ccccc3)N1[C@@H]2c1ccc(OCCO)cc1`, the composite z-score [1] was -0.274 (inactive), the composite z-score (XIP peptide (Xip251-270)) was 0.624 and the z-score [2] was -1.19. For the same compound, the z-score [3] was -0.375 (inactive), the z-score [4] was 0.0542 (inactive) and the z-score [5] was 0.167 (inactive).
